In ChEMBL document CHEMBL1157539, “Thousands of chemical starting points for antimalarial lead identification” (Nature, 2010) one finds Inhibition data, which are given here for 40 compounds.

For orientation: Inhibition means the drop in the measured response relative to a control, in per cent.

One assay relates to Plasmodium falciparum. The assay can be described thus: GSK_TCMDC: Inhibition of Plasmodium falciparum 3D7 in whole red blood cells, using parasite LDH activity as an index of growth. Test compounds present at 2uM. It counts as functional.
`FC(F)(F)c1ccc2[nH]c(-c3ccc(-c4cccc(CNCCc5cccnc5)c4)s3)nc2c1.O=C(O)C(F)(F)F` returned an Inhibition of 100%.
The same measure, in the same setting: then `Cl.N=C(N)NN=Cc1c2ccccc2c(Cl)c2cc(Cl)ccc12`, with 97%; and `CCCc1cc(NC2CCN(C)CC2)nc(Nc2cccc(OC)c2)n1`, with 100%.
The compound `CCC(=O)N[C@@H]1CN[C@@H](C#Cc2cc3c(Nc4ccc(OCc5cccc(F)c5)c(Cl)c4)ncnc3s2)C1` had an Inhibition of 82%.
Consider `COc1ccc(Nc2ncc3c(-c4cccc(NC(=O)Cc5cccc(O)c5)c4)c[nH]c3n2)cc1OC`, for which the Inhibition turned out to be 100%.
The same measure, in the same setting: the value for `Cl.O=C(C=Cc1cccc(F)c1)NC1CCC(CCN2CCc3ccc(-c4cnccn4)cc3CC2)CC1` (configuration not stated) was 100%; that for `CC(C)CNCc1cccc(-c2cccc(CNc3ccc4ncccc4c3)c2)c1.O=C(O)C(F)(F)F` was 92%.
On the same count and under the same terms, then `C=C[C@H]1CN(CCCCCCC)CC[C@H]1CC(=O)Nc1cnnc2ccc(OC)cc12.O=C(O)C(=O)O`, with 100%.
On the same count and under the same terms, the value for `Cc1cccc2nc(-c3ccc(-c4cccc(CNCc5cccc(N)c5)c4)cc3)[nH]c12.O=C(O)C(F)(F)F` was 100%.
Turning to `O=C(Nc1ccc(OC2CCN(Cc3ccc(F)cc3)CC2)c(Cl)c1)c1ccccc1.O=C(O)C(F)(F)F`, the Inhibition amounted to 90%.
The compound `O=C(N[C@H]1CCN(Cc2ccc(OCCN3CCNCC3)c3ccccc23)C1)c1ccc(Cl)c(Cl)c1.O=C(O)C(F)(F)F` gave an Inhibition of 100%.
On the same count and under the same terms, the value for `COc1cccc(C(=O)C2CC2CN(C)CC(O)c2cc(C)c(OC)cc2C)c1.O=C(O)C(F)(F)F` (configuration not stated) was 88%; that for `COc1cc(Cc2cnc(N)nc2N)cc(OCCCCC2NC(=O)NC2=O)c1OC` (configuration not stated) was 94%; that for `COc1ccc2nccc([C@@H](O)CN3CCC(NC(=O)/C=C/c4cc(F)cc(NC(C)=O)c4)CC3)c2c1` was 97%.
Compound `CC(C)(C)c1ccc(CN2CCC(NC(=O)c3ccc(-c4cccc(Cl)c4)s3)CC2)cc1.O=C(O)C(F)(F)F` showed an Inhibition of 99%.
The same measure, in the same setting: then `Nc1nc(N)c2c(ccc3ccccc32)n1`, with 98%; and `O=C(/C=C/c1cccs1)NCC(NCCCNc1cc(=O)c2ccccc2[nH]1)c1cc(Br)cc(Br)c1` (configuration not stated), with 100%; and `CCCNCc1ccc(-c2ccc(CN(Cc3cnc(C)cn3)C(=O)/C=C/c3ccccc3C)cc2)nc1.O=C(O)C(F)(F)F`, with 95%.
Same read-out and setting: then `CCN(c1ccc(F)cc1)S(=O)(=O)c1cc(Br)cc2c1N(C(=O)C1CC1)CC2`, with 88%; and `CCNc1cc(C(=O)N[C@@H](Cc2ccccc2)[C@H](O)CNCc2cc(C#N)ccc2OC)cc(N2CCCC2=O)c1.O=C(O)C(F)(F)F`, with 85%; and `O=C(Nc1ccc(-c2csc(-c3nc4ccccc4[nH]3)c2)cc1)Nc1ccc(Cl)c(Cl)c1`, with 93%.
In turn, `O=C(Nc1cccc(OC2CCN(Cc3ccccc3)CC2)c1)c1ccc(Cl)c(Cl)c1.O=C(O)C(F)(F)F` registered an Inhibition of 100%.
The same measure, in the same setting: then `COc1ccc2nccc([C@@H](O)CN3CCC(NCc4nc5c([N+](=O)[O-])cccc5[nH]4)CC3)c2c1.O=C(O)C(=O)O`, with 100%; and `CCNc1cc(C(=O)N[C@@H](Cc2ccccc2)[C@H](O)CNCc2cccc(-c3cncnc3)c2)cc(N2CCCC2=O)c1.O=C(O)C(F)(F)F`, with 97%; and `CN1CCC(C(=O)Nc2ccc(-c3ccc(-c4nc5ccccc5[nH]4)s3)cc2)CC1`, with 99%.
The compound `CCCc1cc(=O)[nH]c(-n2nc(C)cc2NC(=O)C(CC)c2ccccc2)n1` (configuration not stated) gave an Inhibition of 94%.
Still for that read-out and setting: the value for `Cc1nc(-c2cccc3c(NC(=O)N4CCc5cc6nccc(N7CCN(C)CC7)c6cc54)cccc23)no1.Cl` was 100%.

The next assay concerns Plasmodium falciparum. The assay can be described thus: GSK_TCMDC: Inhibition of Plasmodium falciparum Dd2 in whole red blood cells, using parasite LDH activity as an index of growth. Test compounds present at 2uM. The format is functional.
On to `COc1ccc(-c2nc3cccnc3n2CC(=O)Nc2cc(Cl)c(Cl)cc2Cl)c(OC)c1`, for which the Inhibition stood at 17%.
In turn, `Cl.c1cc(-c2cc3ccc(C4=NCCN4)cc3[nH]2)ccc1C1=NCCN1` yielded an Inhibition of 99%.
The same measure, in the same setting: the value for `C[C@H](Cc1ccc(OCCCOc2ccc(C[C@@H](C)NC[C@H](O)c3cccc(Cl)c3)cc2)cc1)NC[C@H](O)c1cccc(Cl)c1.Cl` was 92%; that for `O=C(Nc1cccc(CN2CCN(Cc3ccc(O)cc3)CC2)c1)c1cccc(C(F)(F)F)c1.O=C(O)C(F)(F)F` was 15%.
`Cc1cc(N[C@@H](CC(C)C)C(=O)NCCOc2ccccc2)nc(Nc2ccccc2)n1.O=C(O)C(F)(F)F` yielded an Inhibition of 9%.
For the compound `CCCC(CC)n1ccc2c3c(N)nc(N)nc3ccc21.CS(=O)(=O)O` (configuration not stated), the Inhibition came out at 97%.
On the same count and under the same terms, then `CN(c1ccc(NC(=O)c2cccc(F)c2)cc1)C1CCCN(Cc2cccc(O)c2)C1.O=C(O)C(F)(F)F` (configuration not stated), with 2%; and `O=C(Nc1ccc(F)c(Cl)c1)NC1CCN(c2ccnc3cc(Cl)ccc23)C1.O=C(O)C(F)(F)F` (configuration not stated), with 74%.
`COc1ccc(N2CCN(CCCCNC(=O)c3ccc(/C=C/c4ccc(Cl)c(Cl)c4)cc3)CC2)c(OC)c1`: the Inhibition was determined as 51%.
On the same count and under the same terms, then `O=C(O)C[C@H](NC(=O)CCCNC(=O)c1cccc(-c2ccc(Cl)c(Cl)c2)c1)C(=O)O`, with 0%; and `COc1ccc2ncc(F)c(CCN3CCC(CNC(=O)C(=O)c4c[nH]c5ccccc45)CC3)c2n1`, with 99%.
On the same count and under the same terms, the value for `N=C(N)c1ccc(Nc2nccc(Nc3nc(-c4ccccc4)cs3)n2)cc1.O=C(O)C(F)(F)F` was 75%.
Still for that read-out and setting: the value for `CC(C)(C)c1ccc(NC(=O)c2ccc(CN3CCCN(Cc4ccsc4)CC3)cc2)cc1.O=C(O)C(F)(F)F` was 0%; that for `FC(F)(F)c1ccc2[nH]c(-c3ccc(-c4cccc(CNCCc5cccnc5)c4)s3)nc2c1.O=C(O)C(F)(F)F` was 98%; that for `Cl.N=C(N)NN=Cc1c2ccccc2c(Cl)c2cc(Cl)ccc12` was 28%.
The compound `CCCc1cc(NC2CCN(C)CC2)nc(Nc2cccc(OC)c2)n1` returned an Inhibition of 28%.
In turn, `CCC(=O)N[C@@H]1CN[C@@H](C#Cc2cc3c(Nc4ccc(OCc5cccc(F)c5)c(Cl)c4)ncnc3s2)C1` had an Inhibition of 0%.
The compound `COc1ccc(Nc2ncc3c(-c4cccc(NC(=O)Cc5cccc(O)c5)c4)c[nH]c3n2)cc1OC` registered an Inhibition of 96%.
Same read-out and setting: then `Cl.O=C(C=Cc1cccc(F)c1)NC1CCC(CCN2CCc3ccc(-c4cnccn4)cc3CC2)CC1` (configuration not stated), with 67%; and `CC(C)CNCc1cccc(-c2cccc(CNc3ccc4ncccc4c3)c2)c1.O=C(O)C(F)(F)F`, with 28%.
As for `C=C[C@H]1CN(CCCCCCC)CC[C@H]1CC(=O)Nc1cnnc2ccc(OC)cc12.O=C(O)C(=O)O`, the Inhibition is 100%.
Still for that read-out and setting: the value for `Cc1cccc2nc(-c3ccc(-c4cccc(CNCc5cccc(N)c5)c4)cc3)[nH]c12.O=C(O)C(F)(F)F` was 87%.
On the same count and under the same terms, then `O=C(Nc1ccc(OC2CCN(Cc3ccc(F)cc3)CC2)c(Cl)c1)c1ccccc1.O=C(O)C(F)(F)F`, with 89%.
Same read-out and setting: then `O=C(N[C@H]1CCN(Cc2ccc(OCCN3CCNCC3)c3ccccc23)C1)c1ccc(Cl)c(Cl)c1.O=C(O)C(F)(F)F`, with 99%; and `COc1cccc(C(=O)C2CC2CN(C)CC(O)c2cc(C)c(OC)cc2C)c1.O=C(O)C(F)(F)F` (configuration not stated), with 73%.
On to `COc1cc(Cc2cnc(N)nc2N)cc(OCCCCC2NC(=O)NC2=O)c1OC` (configuration not stated), for which the Inhibition is 0%.
`COc1ccc2nccc([C@@H](O)CN3CCC(NC(=O)/C=C/c4cc(F)cc(NC(C)=O)c4)CC3)c2c1`: the Inhibition stood at 49%.
`CC(C)(C)c1ccc(CN2CCC(NC(=O)c3ccc(-c4cccc(Cl)c4)s3)CC2)cc1.O=C(O)C(F)(F)F` displayed an Inhibition of 47%.
As to `Nc1nc(N)c2c(ccc3ccccc32)n1`, the Inhibition is 20%.
The same measure, in the same setting: the value for `O=C(/C=C/c1cccs1)NCC(NCCCNc1cc(=O)c2ccccc2[nH]1)c1cc(Br)cc(Br)c1` (configuration not stated) was 58%.
As for `CCCNCc1ccc(-c2ccc(CN(Cc3cnc(C)cn3)C(=O)/C=C/c3ccccc3C)cc2)nc1.O=C(O)C(F)(F)F`, the Inhibition is on record as 15%.
On the same count and under the same terms, the value for `CCN(c1ccc(F)cc1)S(=O)(=O)c1cc(Br)cc2c1N(C(=O)C1CC1)CC2` was 79%; that for `CCNc1cc(C(=O)N[C@@H](Cc2ccccc2)[C@H](O)CNCc2cc(C#N)ccc2OC)cc(N2CCCC2=O)c1.O=C(O)C(F)(F)F` was 51%.
`O=C(Nc1ccc(-c2csc(-c3nc4ccccc4[nH]3)c2)cc1)Nc1ccc(Cl)c(Cl)c1` returned an Inhibition of 18%.
`O=C(Nc1cccc(OC2CCN(Cc3ccccc3)CC2)c1)c1ccc(Cl)c(Cl)c1.O=C(O)C(F)(F)F` yielded an Inhibition of 45%.
The same measure, in the same setting: the value for `COc1ccc2nccc([C@@H](O)CN3CCC(NCc4nc5c([N+](=O)[O-])cccc5[nH]4)CC3)c2c1.O=C(O)C(=O)O` was 84%; that for `CCNc1cc(C(=O)N[C@@H](Cc2ccccc2)[C@H](O)CNCc2cccc(-c3cncnc3)c2)cc(N2CCCC2=O)c1.O=C(O)C(F)(F)F` was 96%; that for `CN1CCC(C(=O)Nc2ccc(-c3ccc(-c4nc5ccccc5[nH]4)s3)cc2)CC1` was 22%.
`CCCc1cc(=O)[nH]c(-n2nc(C)cc2NC(=O)C(CC)c2ccccc2)n1` (configuration not stated) showed an Inhibition of 63%.
Turning to `Cc1nc(-c2cccc3c(NC(=O)N4CCc5cc6nccc(N7CCN(C)CC7)c6cc54)cccc23)no1.Cl`, the Inhibition was 97%.
